AMA1 RON2 block: AMA1-RON2 (P. falciparum) interaction inhibition | AlphaScreen AMA1-biotinylated RON2 peptide binding | 360,000 compounds, 0.2% hits | Potency, µM (titrated, usually from 58.2 µM), without a hit: top-dose activity change, negative = inhibition, most hits filed as inhibitors;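 note: potency is the fitted concentration of half-maximal effect; 0% = vehicle wells and -100% = peptide control; nearly all actives have a fitted effect of over 45% in size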
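AMA1 (3D7) with his tag at 25 nM final met compounds first, then biotinylated RON2 peptide at 25 nM; detection used donor plus acceptor beads, 10 µg/mL apiece, read by AlphaScreen after 30 min at room temperature.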
AmpC inh no detg: blocks E. coli AmpC beta-lactamase in detergent-free assay | AmpC nitrocefin hydrolysis, absorbance 480 nm, 0.0001% Triton | 330,000 compounds, 0.52% hits | P00811 | Potency, µM (highest dose often 57.1 µM), for inactives: at the highest dose activity change, negative = inhibition, hits mostly inhibitors | AID 485341;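 note: potency is the fitted concentration of half-maximal effect; plate controls were no compound for no effect and no enzyme for full effect; nearly all actives have a fitted effect of over 20% in size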
Target sequence (P00811 whole entry, looked up): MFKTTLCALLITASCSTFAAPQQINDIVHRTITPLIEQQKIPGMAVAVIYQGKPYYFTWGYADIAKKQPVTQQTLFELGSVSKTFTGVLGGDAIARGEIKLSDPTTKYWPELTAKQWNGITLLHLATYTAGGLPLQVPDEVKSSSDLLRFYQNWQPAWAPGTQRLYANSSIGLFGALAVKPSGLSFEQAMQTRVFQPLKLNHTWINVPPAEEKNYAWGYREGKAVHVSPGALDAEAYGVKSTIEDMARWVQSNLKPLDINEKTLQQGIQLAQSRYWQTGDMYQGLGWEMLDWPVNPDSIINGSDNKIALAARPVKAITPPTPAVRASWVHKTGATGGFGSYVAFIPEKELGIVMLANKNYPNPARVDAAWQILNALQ
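AmpC (5.3 nM in the dispensed reagent) in 20 mM phosphate pH 7.0 with 0.01% (detergent screen) or 0.0001% Triton X-100 was preincubated with compounds for 15 min at room temperature. Nitrocefin was then added from an 800 uM solution, and hydrolysis was followed at 480 nm.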
AmpC detergent: inhibitors of E. coli AmpC beta-lactamase with detergent; P00811; AmpC hydrolysis of nitrocefin, absorbance 480 nm, 0.01% Triton; Potency, µM (series often up to 114 µM), for inactives: top-dose activity change, negative = inhibition, actives largely listed as inhibitors; 370,000 compounds, 0.041% hits; AID 485294;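 note: potency is the fitted concentration of half-maximal effect; 0% = no-compound wells and -100% = no-enzyme wells; nearly all actives have a fitted effect of over 25% in size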
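20 mM phosphate pH 7.0 + 0.01% (detergent screen) or 0.0001% Triton X-100; 5.3 nM AmpC reagent; cpd preinc 15 min RT; nitrocefin (800 uM stock) to start; A480 q20 s × 4 min; Activity was normalised to no-enzyme and no-compound control wells.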
SARS PLP yeast: inhibitors of SARS-CoV papain-like protease in yeast; S. cerevisiae expressing SARS-CoV PLpro, growth rescue; Potency, µM (highest dose often 32.9 µM), for the others: at the top dose activity, positive = growth rescue, most hits filed as activators; 330,000 compounds, 0.19% hits; calls by dose curve; note: potency is the fitted concentration of half-maximal effect; 0% is about no effect; nearly all actives have a fitted effect of over 55% in size
Shiga inhibitor: inhibitors of Shiga toxin in Vero cells; Vero cells, Shiga toxin protein synthesis inhibition reporter; inhibition, % at 38.7 µM; 290,000 compounds, 9.2% hits; in the data active = inhibition mostly above about 28%, no sharp cut-off; inactive = mostly below about 43%; note: 0% is about no effect
CHX counter: affects cycloheximide protein synthesis inhibition readout, counter-screen; cell reporter, cycloheximide protein synthesis inhibition counterscreen; max response, %; 300,000 compounds, 12% hits; in the data active = max response mostly above about 13%, no sharp cut-off; inactive = mostly below about 14%; note: read at 38.3 µM for the half of the compounds with a filed dose; 0% is about no effect
* = called active by the depositor; ? = inconclusive; · = not tested or not shown; + = active, no number; [ ] = remark or other dose. Only a selection was taken, and hits are over-represented in it overall. Unless noted, calls come from the whole dose curve; as a rule, active = well fitted curve in the direction sought with a large enough effect; inconclusive = small, poorly fitted or top-dose-only effect, or another doubt; inactive = no such curve, though single readings can be large; an effect the other way counts as inactive or inconclusive.

SMILES	AMA1 RON2 block	AmpC inh no detg	AmpC detergent	SARS PLP yeast	Shiga inhibitor	CHX counter
CCCCN=C1NN=C(c2cc3ccccc3o2)CS1	88.1%	14.1µM*	-7.7%	8.6%	53.5*	41.1*
C/C(=N\NC(=O)c1ccc(NS(=O)(=O)c2cccs2)cc1)c1ccc(Cl)cc1	12.5%	?	?	17.5%	-57.5	1.2
Cc1ccc(-c2cc(NC(=O)c3ccccc3[N+](=O)[O-])n[nH]2)cc1	6.1%	-26.3%	2.9%	-7.0%	68.0*	13.2*
CC1(C)CC(=O)c2c(nn(-c3ccccc3)c2-c2ccncc2)C1	1.1%	-24.7%	-4.7%	2.0%	-7.4	-3.6
CC1CCCC(NC(=O)CSc2n[nH]c(N)n2)C1C (centres undefined)	4.6%	-23.2%	·	2.3%	·	·
O=C(Nc1ccc(N2CCOCC2)c(Cl)c1)c1ccc2c(c1)OCCO2	6.5%	-4.2%	-14.5%	-1.2%	8.1	-1.7
CC(C)c1ccc(/C=N/NC(=O)CCNC(=O)c2ccccc2)cc1	-8.3%	-5.7%	-11.9%	17.5%	96.3*	20.5*
Cc1ccc(SCCCCN2CCNCC2)cc1	?	-21.9%	-8.4%	-23.0%	+	36.9*
N#C/C(=C\c1ccco1)c1nc2ccccc2s1	?	-30.8%	-0.6%	4.0%	110.4*	70.4*
COc1ccc(/C=C/C(=O)NC2CCCCC2C)cc1 (centres undefined)	0.0%	-34.9%	-16.0%	0.6%	·	12.2
Cc1ccc(NC(=O)C2CCCN(c3ncccn3)C2)cc1C (centres undefined)	-5.4%	14.3%	-0.2%	-1.8%	99.2*	28.6*
CCn1c(=O)c2sccc2n(CC(=O)NC2CCCC2)c1=O	-10.4%	-9.5%	-14.1%	6.3%	-7.8	-3.6
CCN1C(=O)/C(=C/C2=Cc3ccccc3OC2C)SC1=S (centres undefined)	?	-23.8%	-13.0%	0.7%	-3.5	-6.4
O=C(/C=C/c1ccco1)Nc1ccccc1N1CCCC1	-15.6%	-11.6%	-5.4%	-1.9%	40.5	11.9*
Nc1nc(Nc2ccccc2)nc(C(F)(F)F)n1	-16.0%	-15.9%	-12.3%	-0.4%	47.3	30.0*
CCn1c(C)c(C)c2cc(C(=O)NCCc3ccc(C)cc3)ccc21	·	·	4.4%	·	·	·
Cc1ccc2nc(NC(=O)C3CC3C)sc2c1 (centres undefined)	-14.5%	-27.2%	3.3%	2.9%	94.3*	37.4*
COc1ccc(CC(=O)N2CCC(n3nccc3NC(=O)C3CCOC3)CC2)cc1 (centres undefined)	0.2%	2.2%	-10.9%	7.8%	-11.7	3.1
CN(CC(=O)Nc1ccccc1C(=O)N1CCCC1)S(=O)(=O)c1ccc(Br)cc1	27.5%	44.4%	?	3.3%	-12.2	-2.7
COc1cccc(/C=N/N2CCN(c3ccncc3S(=O)(=O)N3CCCCC3)CC2)c1	?	187.5%	-7.8%	-6.5%	-8.6	-0.6
Cc1ccc2nc(N3CCOCC3)c(C=O)cc2c1	-1.6%	-0.4%	3.8%	-5.7%	35.6	25.7*
COc1cc(CNc2ccc(NC(C)=O)cc2)ccc1OCc1ccccc1C	-3.3%	-3.7%[2.29 µM]	3.7%	-4.0%	87.5*	46.4*
O=C(CSc1ccccc1F)NC(=O)NCc1ccco1	-3.0%	-50.8%	-0.7%	-0.3%	-3.3	4.1
COc1ccc(NC(=O)C2CCCN(c3ncccn3)C2)cc1 (centres undefined)	-5.3%	-11.1%	-9.3%	-0.2%	92.2*	29.7*
COc1cc(/C=N/N=C(N)N)ccc1OCc1ccc(Cl)cc1	-15.1%	-36.4%	2.2%	-0.6%	76.5	39.7*
SMILES	AMA1 RON2 block	AmpC inh no detg	AmpC detergent	SARS PLP yeast	Shiga inhibitor	CHX counter
Cc1ccc(/C=C2\OC(=O)c3ccccc32)cc1	-2.5%	-27.9%	1.1%	4.9%	107.4*	52.9*
Cc1cc(NC(=O)c2sccc2C)n(-c2cccc(Cl)c2)n1	0.0%	-15.6%	-8.3%	2.4%	18.3	-1.5
COc1cc(/C=C/C(=O)Nc2ccc3nc4n(c(=O)c3c2)CCCC4)cc(OC)c1OC	-6.0%	170.3%	-1.0%	-2.8%	-12.6	-3.9
COc1ccc(OC)c(CNC(=O)C2COc3ccccc3C2)c1 (centres undefined)	·	·	2.2%	·	·	·
CCN(CC)C(=O)c1ccc(NC(=O)Nc2ccccc2F)cc1	-8.8%	-27.8%	-1.1%	-26.9%	39.5	16.0*
COCCCNC(=O)C1CCN(c2ncccn2)CC1	23.3%	-5.8%	0.1%	-0.1%	25.2	10.4
Cc1c(C(=O)N/N=C/c2cccs2)nnn1-c1nonc1N	24.9%	-6.5%	0.2%	4.2%	52.3*	6.0
O=C(c1ccccc1)c1cnc(Nc2ccccc2Cl)s1	22.8%	-22.1%	0.1%	-10.9%	88.5*	41.7*
CC1CCCCC1NC(=O)/C=C/c1nc2ccccc2s1 (centres undefined)	-7.9%	-32.1%	-3.2%	-3.6%	76.0	30.3*
CCC1=NN(C(=O)c2ccc(Cl)cc2)C(O)(c2ccc(C)cc2)C1 (centres undefined)	-4.0%	-4.8%	?	-5.8%	45.1*	18.3*
O=C(N/N=C/c1sc(N2CCOCC2)nc1-c1ccccc1)c1ccc(O)cc1	-4.9%	?	-6.2%	-0.5%	12.4	14.3
c1csc(-c2noc(CN3CCN4CCCC4C3)n2)c1 (centres undefined)	-1.5%	-9.8%	3.8%	0.6%	47.0*	20.9*
Cc1ccc(/C(N)=N/OC(=O)C23CC4CC(CC(C4)C2)C3)cc1	-9.5%	?	2.2%	-6.1%	101.5*	22.8*
CSc1nsc(/C=C/Nc2ccc(C(=O)O)cc2)c1C#N	-11.4%	-31.9%	?	1.3%	37.8	6.9
Cc1ccc(C(=O)NN2CCOCC2)cc1	3.0%	-10.4%	-12.3%	-4.6%	-4.5	-1.6
Cn1c(SCC(=O)c2ccc(F)cc2)nnc1-c1ccccc1Br	·	·	-2.5%	·	·	·
COc1cccc2cc(-c3csc(-c4ccc(Cl)cc4)n3)c(=O)oc12	·	·	-6.3%	·	·	·
CC(=O)/C(=C/N(C)C)C(=O)Nc1ccc(Cl)cc1Cl	-0.8%	-37.1%	-3.0%	-4.6%	15.9	20.8
COc1ccccc1C(=O)NCCSCc1c(F)cccc1Cl	23.3%	-25.0%	-3.8%	-6.5%	24.8	23.0*
Cc1cc(NC(=O)c2ccccc2)cc(NC(=O)c2ccccc2)c1C	-3.5%	-9.1%	-11.4%	3.4%	·	1.1
Cc1cc(C(=O)Nc2ccc(N3CCOCC3)c(Cl)c2)c(C)o1	0.0%	2.5%	-0.7%	-0.9%	41.7*	33.7*
COc1ccc(/C=C2\SC(=S)N(CC3CCCO3)C2=O)cc1 (centres undefined)	?	-3.8%	-7.3%	-1.6%	13.5	19.7*
COCCCNC(=S)Nc1ccc(C)cc1[N+](=O)[O-]	-9.6%	-21.5%	-13.7%	-0.5%	55.0*	19.7*

Compound activity deposited in PubChem by National Center for Advancing Translational Sciences (NCATS).
